Screen size: about 330,000 compounds; about 1,900 (0.58%) were called active. Inconclusive results (about 4%) are left out. Not all results are given here. Measured potencies and affinities stand elsewhere. Values without a mark were called inactive. Rule as the data show it: inconclusive = inhibition above about 70% without an active follow-up result; inactive = below that.
Test: M. tuberculosis growth inhibition, HTS (AID 449762);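 also: bacterial growth assessed after seven days of incubation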
Settings: M. tuberculosis H37Rv growth inhibition, 7H9 media; at 25 µM; stronger effect = higher value

| SMILES | inhibition [%] |
| --- | --- |
| NC(=O)CSc1nc2cc(Cl)ccc2c(=O)n1C1CCCCC1 | -1.2 |
| COc1ccc(-c2cc3c(=O)n(CC(=O)NCc4ccccc4OC)ncn3n2)cc1 | -8.29 |
| C/C(=N/NC(=O)c1cccs1)c1ccc(N2CCOCC2)cc1 | -6.32 |
| CC1(c2cccc([N+](=O)[O-])c2)CC(C)(C)N(C(=O)c2ccccc2)c2ccccc21 (stereo not given) | 1.14 |
| CC(=O)N1c2ccccc2C(C)(c2ccccc2)CC1(C)C (stereo not given) | -5.59 |
| Cc1cc(C)c(S(=O)(=O)c2ccccc2C)c(SCC(C)C)n1 | 11 |
| Cc1sc2ncn(/N=C/c3ccco3)c(=O)c2c1C | -10.2 |
| Cc1ccc(/C=N/n2cnc3sc(-c4ccccc4)cc3c2=O)o1 | 44.5 |
| CCCCn1nnnc1SCC(=O)Nc1cccc(C)c1 | 7.62 |
| COc1ccc(CCN(C)C(=O)c2ccc(COc3ccccc3)o2)cc1OC | 2.55 |
| CC(O)(CS(=O)(=O)Cc1ccccc1)c1ccccc1Cl (stereo not given) | -7.18 |
| Cn1cnnc1SCC(=O)Nc1nc(-c2ccc(F)cc2)cs1 | -5.61 |
| CCCn1c(N2CCN(CC(=O)Nc3ccc4c(c3)OCCO4)CC2)nc2ccccc21 | -1.09 |
| O=C(NCCN1CCOCC1)NC1(C(F)(F)F)Oc2ccc(Cl)cc2O1 (stereo not given) | 66.9 |
| O=C(Nc1cc(N2CCOCC2)ncn1)NC1(C(F)(F)F)Oc2ccccc2O1 | -1.34 |
| CCOC(=O)c1[nH]c2ccc(OCC)cc2c1NC(=O)CN1CCN(c2ccccc2)CC1 | -2.46 |
| CCOC(=O)c1[nH]c2ccc(F)cc2c1NC(=O)CN1CCc2cc(OC)c(OC)cc2C1 | 11.2 |
| CNC(=S)N(C)CCc1cc2c(c(OC)c1C=C1C(=O)NC(=O)NC1=O)OCO2 | -4.55 |
| Cc1cc(C(=O)N[C@@H](c2ccccc2)[C@]2(C)C[C@H]2[C@@H](C)C(=O)Nc2ccc3ccccc3c2)no1 | 49.4 |
| C[C@@H](C(=O)Nc1ccc2ccccc2c1)[C@@H]1C[C@@]1(C)[C@@H](NC(=O)c1ccccc1)c1ccccc1 | 27.7 |
| Cc1ccc(/C=C/C(=O)N2CCN(S(=O)(=O)c3cccs3)CC2)o1 | -4.62 |
| Cc1ccc(S(=O)(=O)N2CCN(Cc3nc4sc5c(c4c(=O)[nH]3)CCCC5)CC2)cc1 | 1.29 |
| Cc1ccc(S(=O)(=O)Oc2ccc(/C=N/NC(=O)c3c(Cl)cnn3C)cc2)cc1 | 25.4 |

| SMILES | inhibition [%] |
| --- | --- |
| CC(C)c1ccc(/C=N/NC(=O)c2c(Cl)cnn2C)cc1 | -0.44 |
| Fc1ccc(CN2CCN(c3ccc(Cl)cc3)CC2)cc1 | 9.18 |
| CCn1c(N)c(C(=O)NCc2cccnc2)sc1=S | -1.76 |
| Cc1cc(-c2n[nH]c(=S)n2/N=C/C(Cl)=C/c2ccccc2)n[nH]1 | 1.35 |
| S=c1[nH]nc(C2CCCCC2)n1/N=C/C(Cl)=C\c1ccccc1 | -11 |
| S=c1[nH]nc(C2CCCCC2)n1/N=C/c1ccccc1 | 9.46 |
| CC(/C=N/n1c(-c2cc(C)[nH]n2)n[nH]c1=S)=C\c1ccccc1 | -2.29 |
| Fc1cccc2sc(Nc3nc4cc5c(cc4s3)OCCO5)nc12 | 45.4 |
| Cc1c(Cl)cccc1NC(=S)N(CCN(C)C)C(C)c1ccccn1 (stereo not given) | 0.24 |
| CCO[C@@H]1OC(C(=O)Nc2ccccc2)=C[C@H](c2ccc3c(c2)OCO3)[C@H]1CCCO | 13.4 |
| COc1cc(NC(=O)COC(=O)c2cc(S(=O)(=O)N3CCCCC3)ccc2Cl)c(C)cc1[N+](=O)[O-] | -2.58 |
| CCN1C(=O)[C@H]2[C@@H](c3ccc(-c4ccc(C(C)=O)cc4)cc3)N3CCC[C@@]3(C(=O)OC)[C@H]2C1=O | 21.2 |
| CCOc1ccc(C2c3[nH]c4ccccc4c3C[C@H]3C(=O)N(C4CC4)CC(=O)N23)cc1OC (stereo not given in full) | 4.59 |
| COc1ccc(C2c3[nH]c4ccccc4c3C[C@H]3C(=O)N(C4CCN(Cc5ccccc5)CC4)CC(=O)N23)c(OC)c1 (stereo not given in full) | 30.2 |
| COc1ccc(-c2nc3c(s2)CN(S(C)(=O)=O)CC3)cc1OC | -6.59 |
| Cc1nn(-c2ccccc2)c(Cl)c1C(=O)N(C)CC(=O)Nc1cccc(F)c1 | 0.93 |
| CCCn1c(-c2cc(OC)c(OC)c(OC)c2)nc2c1c(=O)[nH]c(=O)n2Cc1ccccc1 | -2.63 |
| Cc1nn(-c2ccccc2)cc1C(c1c(N)[nH]c(=S)[nH]c1=O)c1c(N)[nH]c(=S)[nH]c1=O | 4.9 |
| COc1ccc(NS(=O)(=O)c2ccc3nc(COc4ccc5ccccc5c4)[nH]c3c2)cc1 | 0.01 |
| COc1ccc(NS(=O)(=O)c2ccc3nc(COc4ccc(C#N)cc4)[nH]c3c2)cc1 | 4.82 |
| CCOc1ccc(N2C(=O)C3CC(C)=C(C)CC3C2=O)c([N+](=O)[O-])c1 (stereo not given) | -11.3 |
| CCCCCn1c(SC(C)C(C)=O)nc2c1c(=O)[nH]c(=O)n2C (stereo not given) | -12.7 |

From PubChem BioAssay AID449762 (Southern Research Specialized Biocontainment Screening …, 2010)
